In the library only some 21% were active in any assay of this set; here they are far more common.
Pf growth 96h – P. falciparum growth inhibition at 96 hour, primary screen for plastid delayed-death inhibitors; P. falciparum luciferase reporter growth, 96 h; Potency, µM (series often up to 28.7 µM), inactives show at the top dose activity change, negative = inhibition, usual class: inhibitors; 6.9% of 320,000 active; AID 504834; note: potency is the fitted concentration of half-maximal effect; % is set by controls: 0 for no effect and ±100 for the full control effect
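Two parasite generations (96 h, 37 C, 5% CO2) of compound exposure in infected erythrocytes (0.05% parasitemia, 2% hematocrit). Luciferase-reporter P. falciparum; decreased luminescence indicates inhibited growth, aimed at apicoplast-acting delayed death.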
Shiga inhibitor – blocks Shiga toxin action in Vero cells; Vero cells, Shiga toxin protein synthesis inhibition reporter; inhibition, % at 38.7 µM; 9.2% of 290,000 active; in the data active = inhibition mostly above about 28%, no sharp cut-off; inactive = mostly below about 43%; note: 0% is about no effect
Cycloheximide cs – counter-screen for Shiga toxin inhibitors: cycloheximide protein synthesis inhibition; cell reporter, cycloheximide protein synthesis inhibition counterscreen; max response, %; 12% of 300,000 active; AID 2314; in the data active = max response mostly above about 13%, no sharp cut-off; inactive = mostly below about 14%; note: read at 38.3 µM for the half of the compounds with a filed dose; 0% is about no effect
Pf growth 48h – P. falciparum growth inhibition at 48 hours (one generation); P. falciparum luciferase growth in erythrocytes, 48 h; Potency, µM (series often up to 28.7 µM), for inactives: at the highest dose activity change, negative = inhibition, most hits filed as inhibitors; 5.9% of 310,000 active; note: potency is the fitted concentration of half-maximal effect; % is set by controls: 0 for no effect and ±100 for the full control effect
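Luciferase-expressing parasites in RBCs, 2% Hct / 0.1% parasitemia final; RPMI 1640 + 0.5% Albumax; 37 C, 5% CO2, one generation; luminescence read-out, lower signal = inhibition.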
* hit, by the source's call; i = inactive; ? = inconclusive; . = no result shown; + = active, no number; ! = a repeat was not active; [ ] = another dose, or the depositor's remark. Unless noted, calls come from the whole dose curve; as a rule, active = well fitted inhibition curve with a large enough effect; inconclusive = small, poorly fitted or top-dose-only effect, or another doubt; inactive = no such curve, though single readings can be large or run the other way.

SMILES | Pf growth 96h | Shiga inhibitor | Cycloheximide cs | Pf growth 48h
Cc1cc(C)c(CN2CCC(N3CCC(C(=O)NCC4CCCO4)CC3)CC2)cc1C (stereo not drawn) | ? | -7 | -1 | ?
Cc1oc2cc3oc(=O)c(CCC(=O)NCCCn4ccnc4)c(C)c3cc2c1C | ? | 15 | 7.8* | 1%
Cc1noc(NS(=O)(=O)c2ccc(NC(=O)/C=C/c3ccc(Br)cc3)cc2)c1C | ? | -5 | -1 | 9%
NCC[C@H](O)C(=O)N[C@@H]1C[C@H](N)[C@@H](O[C@H]2O[C@H](CN)CC[C@H]2N)[C@H](O)[C@H]1O[C@H]1O[C@H](CO)[C@@H](O)[C@H](N)[C@H]1O | -17% | . | . | -5%
Cn1c(=O)c2c(SCC(=O)N3CCOCC3)nc(-c3ccccc3Cl)nc2n(C)c1=O | ? | -4 | 0 | -2%
COC(=O)c1ccc(NC(=O)CCN2C(=O)C3C4CCC(C4)C3C2=O)cc1 (stereo not drawn) | ? | 4 | 9 | 25%
CC1CCC(NCC(O)c2ccccc2)CC1 (stereo not drawn) | 6.6µM* | -7 | -3 | .
Cc1cccc(OCC(=O)Nc2nc3ccc([N+](=O)[O-])cc3s2)c1 | 12% | -20 | -3 | 16%
COCCNC(=O)C(c1cccc(OC)c1)N(Cc1cccs1)C(=O)Cn1nnc2ccccc21 (stereo not drawn) | 33% | 0 | 1 | -25%
O=S(=O)(CCc1nc2ccccc2s1)c1ccc(Cl)cc1 | -29% | -11 | -2 | .
O=C1NC(=Nc2ccc(F)cc2)CS1 | ? | -2 | -4 | 11%
CN(C(=O)c1ccc(OC2CCN(CCc3ccccc3)CC2)cc1)C1CCCCC1 | 11% | -14 | -2 | -17%
CC(C)c1ccc(NC(=O)C2CC3CCC2C3)cc1 (stereo not drawn) | -28% | 86* | 53* | 123%
CCOP(=O)(OCC)C(NC(=O)c1cccs1)C(F)(F)F (stereo not drawn) | -14% | -15 | 4 | 39%
O=C(Nc1ccc(Cl)cc1)OC1CN2CCC1CC2 (stereo not drawn) | 36% | 42* | 27* | 47%
O=C(NCCNCCO)C1(C(F)(F)F)CC(CCc2ccccc2)CCCO1 (stereo not drawn) | . | -3 | -3 | .
Cc1ccc2c(c1)CCCN2C(=O)c1ccco1 | . | -4 | -1 | ?
CCN(CC)CCn1c(=N)n(CC(O)COc2ccccc2)c2ccccc21 (stereo not drawn) | 2.3µM* | -4 | -3 | 3.3µM*
COc1ccc(S(=O)(=O)N2CCCCCC2)cc1C(=O)NCc1cccs1 | ? | . | . | 15µM*
Cc1ccc(NC(=O)O/N=C/c2ccc(N(C)C)cc2)cc1 | -14% | 22 | 21* | 44%
O=C(OCC(=O)N1CCOCC1)c1ccc(Br)cc1 | 54% | 60 | 20* | 40%
Cc1nnc(SCC(=O)Nc2sccc2C(N)=O)s1 | -17% | . | . | -11%
O=C([O-])c1cc(-c2ccccc2)cc(-c2ccccc2)[n+]1Cc1ccccc1 | 0.52µM* | . | . | 0.52µM*
COc1ccc(S(=O)(=O)N2CCCCC2)cc1NC(=O)Cc1cccc(C(F)(F)F)c1 | 0% | . | . | ?
CCOC(=O)N1CCC(N(CCN(C)C)C(=S)Nc2cc(Cl)ccc2C)CC1 | 92% | -8 | 5 | 28%
SMILES | Pf growth 96h | Shiga inhibitor | Cycloheximide cs | Pf growth 48h
O=C1CC(/C=C/c2ccc([N+](=O)[O-])cc2)=Nc2ccccc2N1 | ? | 18 | 9 | ?
CN(C)c1ccc(CNc2ncnc3sccc23)cc1 | 31% | 14 | 2 | -9%
CN(Cc1nc(CC2CC2)no1)CC12CC3CC(CC(C3)C1)C2 | ? | -14 | 0 | 5%
CN(C)[C@@H]1C(=O)C(C(N)=O)=C(O)[C@@]2(O)C(=O)C3=C(O)c4c(O)cccc4[C@@](C)(O)C3[C@H](O)C12 (stereo partly drawn) | 12µM*! | . | . | 15µM*!
CCOc1ccc(CC(=O)Nc2ccc(NC(=O)c3ccco3)cc2)cc1OCC | 0% | 38 | 14 | -23%
CS(=O)(=O)N(CC(=O)N1CCCC1)c1ccccc1Br | ? | . | 1 | 14%
CCC(C(=O)OC)n1cnc2c(nnn2-c2cccc(OC)c2)c1=O (stereo not drawn) | 22% | 38 | 16* | 36%
Cc1cccc(OCC(=O)Nc2cc(C)on2)c1 | ? | + | 16* | 31%
CCn1c(=O)c2c(nc3n2CC(C)CN3CCc2ccccc2)n(C)c1=O (stereo not drawn) | 8.3µM* | -12 | -4 | 12µM*
CC(C)CCN(C(=O)Nc1ccc(Cl)cc1)C1CCN(C(C)C)CC1 | ? | -13 | 18 | 13µM*
CC1CCN(S(=O)(=O)c2cccc(C(=O)N3CCN(c4ccc(F)cc4)CC3)c2)CC1 | ? | 38 | 2 | ?
Cc1cc(C)cc(-n2c(C)nc3cc(C(=O)O)ccc32)c1 | ? | 7 | -1 | 22%
Cc1ccc(-n2nnc(-c3nccs3)n2)cc1 | 333% | -17 | 1 | 49%
Cc1ccc(C#N)c(SCC(=O)Nc2nccs2)n1 | 99% | 68* | 53* | 83%
COc1ccccc1-c1ccc(NC2CCCCC2)nn1 | 81% | 72* | 31* | 122%
CC(C)OP(=O)(OC(C)C)C(Nc1ccccc1)c1cccnc1 (stereo not drawn) | -4% | 36 | -1 | -12%
Cn1ncc(N=Cc2ccccc2)c1C(=O)Nc1cccc(Cl)c1 | 33% | 49 | 20 | 28%
Cc1noc(C)c1COC(=O)c1ccc2c(c1)OCO2 | 7.4µM* | -4 | 2 | .
O=C(O)C1CCCCC1C(=O)Nc1ccc2c(c1)OCO2 (stereo not drawn) | 39% | -9 | -1 | 21%
O=[N+]([O-])c1ccc(C[n+]2c(-c3ccccc3)cc(-c3ccccc3)cc2-c2ccccc2)cc1 | 0.93µM* | . | . | 1.2µM*
Cc1ccc(NCCNc2ccc(C)cc2)cc1 | . | 20 | 3 | 44%
Cc1cc(C(=O)COC(=O)C2=NNC(=O)CC2)c(C)n1-c1ccccc1 | . | 38* | 29* | 13%
O=C(Nc1ccc(F)cc1)c1ccc2nc[nH]c2c1 | 42% | 46* | 30* | 158%
Cc1ccc(SCC(=O)Nc2ccc(F)cc2[N+](=O)[O-])cc1C | 3% | 12 | -2 | 1%
COc1cc([N+](=O)[O-])ccc1NC(=O)Nc1ccc2c(c1)OCCO2 | 35% | -10 | 9 | 31%
SMILES | Pf growth 96h | Shiga inhibitor | Cycloheximide cs | Pf growth 48h
COc1cc(NC(=O)CCc2c(C)nn(-c3ccc(N4CCOCC4)nn3)c2C)cc(OC)c1OC | 6% | 2 | 2 | ?
COc1ccc(C(=O)Nc2ccccc2N2CCCCC2)cc1[N+](=O)[O-] | 12µM* | -4 | -1 | ?
O=C1C=C(/C=C/c2ccccc2)C[C@@H](c2ccc3c(c2)OCO3)C1 | 2% | . | . | -4%
CCN(C(=O)COC(=O)C1CCN(S(=O)(=O)c2ccc3c(c2)OCCO3)CC1)C1CCCCC1 | ? | . | . | -10%
O=C(c1ccc(Br)cc1)c1cc2ccc(O)cc2oc1=O | 8% | 25 | 10 | 21%
Fc1ccccc1CNC(=S)NC1CCCCC1 | 4.1µM* | 11 | 3 | -2%
COc1ccc(N(C(=O)c2snc(C(N)=O)c2N)C(C(=O)NCC2CCCO2)c2ccc(C)o2)cc1OC (stereo not drawn) | 45% | -6 | -3 | 8.3µM*
CCOc1ccccc1NC(=O)CSc1nnc(-c2cnccn2)n1C | 1.9µM* | -24 | -3 | -1%
CCN(CC(=O)Nc1cc(C)nn1-c1nc(C)cc(C)n1)Cc1ccccc1 | 4.1µM* | -17 | -4 | .

Compound activity from PubChem.
